Only some compounds are listed: those with a hit (about 9.4% of all), similar ones and a draw of the others.
FLuc modulator = counter-screen for miR-21 project: firefly luciferase inhibitors or activators; purified FLuc, Km substrates, luminescence inhibition; AID 588342; P08659; Potency, µM (titrated, usually from 57.5 µM), inactives show at the top dose activity change, negative = inhibition, usual class: inhibitors; actives 6.9% (n = 360,000);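 further: plate controls were vehicle for no effect and reference inhibitor for full effect; nearly all actives have a fitted effect of over 55% in size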
Target sequence (P08659 whole entry, looked up): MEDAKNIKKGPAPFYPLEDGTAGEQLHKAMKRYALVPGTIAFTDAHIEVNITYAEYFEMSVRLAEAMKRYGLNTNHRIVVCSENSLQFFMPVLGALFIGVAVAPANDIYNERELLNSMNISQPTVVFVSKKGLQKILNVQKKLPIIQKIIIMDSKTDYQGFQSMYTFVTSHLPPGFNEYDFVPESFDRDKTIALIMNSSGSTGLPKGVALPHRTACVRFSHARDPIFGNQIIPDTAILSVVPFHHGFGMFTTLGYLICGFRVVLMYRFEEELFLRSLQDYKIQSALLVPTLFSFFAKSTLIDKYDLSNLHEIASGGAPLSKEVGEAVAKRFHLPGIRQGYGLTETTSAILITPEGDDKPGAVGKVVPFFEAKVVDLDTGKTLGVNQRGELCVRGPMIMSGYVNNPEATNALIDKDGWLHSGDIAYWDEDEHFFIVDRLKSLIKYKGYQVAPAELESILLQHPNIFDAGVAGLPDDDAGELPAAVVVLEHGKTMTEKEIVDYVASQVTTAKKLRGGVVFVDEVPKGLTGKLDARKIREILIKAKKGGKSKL
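Biochemical qHTS of compounds, final roughly 60 µM downward over six points, against 10 nM purified firefly luciferase using Km concentrations of substrates (10 uM D-luciferin, 10 uM ATP) in Tris acetate pH 7.5 buffer; luminescence output.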
ELG1 genotox = inducers of genotoxicity in HEK293T ELG1-luciferase cells. Potency, µM (series often up to 46 µM), without a hit: top-dose activity change, positive = activation, actives largely listed as activators. AID 504466. actives 1.3% (n = 330,000). HEK293T ELG1-luciferase reporter, luminescence, 16 h; further: % of control where 0% means no effect; nearly all actives have a fitted effect of over 60% in size
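Genotoxicity was scored as increased ELG1-luciferase reporter signal, measured by ONE-Glo luminescence (30 min, room temperature). Compound or vehicle exposure of the HEK293T reporter cells lasted 16 hr at 37°C.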
SMN2 splice enh = SMN2 splice variant enhancement; actives 2.8% (n = 210,000); Potency, µM (doses to about 46.1 µM), inactives show at the highest dose activity change, positive = activation, hits mostly activators; HEK293 SMN2-luciferase splicing reporter, luminescence, 30-36 h; AID 1458; further: % of control where 0% means no effect; nearly all actives have a fitted effect of over 55% in size
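HEK293 cells carry an SMN2 minigene-luciferase reporter in which exon 7 inclusion puts luciferase in frame. Cells were seeded at 2000 cells/well, attached for 10-12 hours, then exposed to compounds for 30-36 hours at 37C before ONE-Glo luminescence.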
ELG1 repair inh = blocks ELG1-dependent DNA repair in HEK293T cells. Potency, µM (highest dose often 46.1 µM), inactives show at the highest dose activity change, negative = inhibition, most hits filed as inhibitors. HEK293T ELG1-luciferase reporter, luminescence, 16 h; DNA damage induced by 5-fluorouridine. AID 504467. actives 2.3% (n = 330,000); further: on the % scale 0 is the no-effect control and ±100 the full control effect; nearly all actives have a fitted effect of over 55% in size
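Luminescence from the luciferase reporter, measured 30 min after ONE-Glo reagent at room temperature, was the read-out. Beforehand, 2,000 cells per well were exposed for 16 hr at 37 °C to 5-fluorouridine together with compound or vehicle.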
NPC1 promoter act = activators of NPC1 promoter | Huh7 NPC1 promoter luciferase reporter, 24 h | Potency, µM (doses to about 9.22 µM), inactives show at the top dose activation, hits mostly activators | actives 2.4% (n = 320,000) | AID 485313; further: % of control where 0% means no effect; nearly all actives have a fitted effect of over 60% in size
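Stably transfected Huh7 (NPC1 promoter→luciferase), 1500 cells/well in Opti-MEM + 10% FBS, 2 h settle, then compound 24 h at 37 °C. Luminescence after 10 min with Amplite reagent.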
Rab9 promoter act = activates the Rab9 promoter; Huh7 Rab9 promoter-luciferase reporter, luminescence, 24 h; Potency, µM (doses to about 9.22 µM), for the others: at the highest dose activation, negative = inhibition, hits mostly activators; AID 485297; actives 2.8% (n = 320,000); further: % of control where 0% means no effect; nearly all actives have a fitted effect of over 60% in size
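Cells were plated at 1500 per well in reduced-serum medium with 10% FBS and left 2 h. Compound in DMSO was then added for 24 h at 37 °C. Reporter signal was read by luminescence after 10 min with luciferase detection reagent.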
Numbers without * were called inactive; ? = inconclusive; nt = no result shown; [ ] = dose if it differs, or a comment. The call rests on the fitted dose curve; in most records, active means well fitted curve in the direction sought with a large enough effect; inconclusive means small, poorly fitted or top-dose-only effect, or another doubt; inactive means no such curve, though single readings can be large; an effect the other way counts as inactive or inconclusive. Potency means the concentration at half of the fitted maximal effect.

SMILES	FLuc modulator	ELG1 genotox	SMN2 splice enh	ELG1 repair inh	NPC1 promoter act	Rab9 promoter act
Cc1nc(COC(=O)c2cc(O)c3ccccc3c2O)cs1	5.4µM*	0%	-1%	0%	-2%	4%
CCCOc1ccc(C(=O)NNC(=S)NC(=O)c2cc(-c3ccc(Cl)cc3)nc3ccccc23)cc1	?	-5%	-9%	10%	-9%	-6%
O=C(COc1ccccc1)Nc1ccc(S(=O)(=O)N2CCOCC2)cc1	0%	0%	-6%	-13%	-1%	3%
COc1cccc(Cn2c(=O)n(-c3cccc(Cl)c3C)c(=O)c3c4c(sc32)CN(C(C)=O)CC4)c1	1%	nt	nt	nt	nt	nt
CCCCNC(=O)C1CCC(Cn2c(=O)c3sccc3n(CC(=O)Nc3ccccc3)c2=O)CC1 (stereo not given)	-3%	nt	nt	nt	nt	nt
O=C(O)c1ccccc1SCC(=O)N1CCc2ccccc21	21µM*	14%	27%	?	?	?
O/N=C\c1cnc(N2CCN(c3ccccc3)CC2)s1	17µM*	?	nt	?	16%	?
CCC1(c2ccc(Cl)cc2)NC(=O)N(Cc2ccc(C(=O)OC)cc2)C1=O (stereo not given)	-3%	-3%	-40%	21µM*	-8%	-10%
Cc1ccc(Nc2nc(N)nc(CSc3nccn3C)n2)cc1	9.5µM*	2.9µM*	13µM*	?	2.5µM*	1.6µM*
CCOC(=O)c1cnc2c(Cl)cc(Cl)cc2c1Nc1ccccc1OC	0%	nt	-14%	nt	nt	nt
Cc1nn2cc(-c3ccc(N)cc3)nc2s1	11µM*	?	13µM*	?	1µM*	1µM*
COc1ccc(NC(=O)CSc2nc3ccccc3nc2N2CCC(C)CC2)cc1	2%	nt	-1%	nt	nt	nt
O=C(N/N=C/c1ccc[nH]1)c1cc2ccccc2cc1O	6.7µM*	25%	nt	-23%	9%	9%
CC(C)(C)NC(=O)Nc1ccc(Br)cc1	15µM*	?	nt	?	?	2.5µM*
CNC(=S)N(CCc1cccc(C)c1)Cc1cc2cc(OC)c(OC)cc2[nH]c1=O	-1%	0%	-18%[1.84 µM]	13µM*	3%	-1%
Cc1ccc(O)c(-c2cc(-c3ccccc3C)[nH]n2)c1	?	1%	27%	?	-3%	-1%
COc1ccc(CCCc2nnc(SCC(=O)Nc3ccc(Cl)cc3)o2)cc1	1%	nt	-12%	nt	nt	nt
Cc1cccc(N2CCN(C(=O)c3oc(=O)c4ccccc4c3-c3ccccc3)CC2C)c1 (stereo not given)	4%	nt	-14%	nt	nt	nt
CCc1noc(-c2ccc(NC(C)c3ccccc3)c([N+](=O)[O-])c2)n1 (stereo not given)	0%	nt	nt	nt	nt	nt
COc1ccc(-c2csc(NC(=O)c3ccc(N4C(=O)CCC4=O)cc3)n2)cc1	0%	0%	3%	5%	-8%	-9%
CC(Oc1ccccc1F)C(=O)NCC1(N2CCOCC2)CCCCC1 (stereo not given)	-6%	nt	nt	nt	nt	nt
Cc1ccc(NC(=O)CN(C)S(=O)(=O)c2cccc3cccnc23)cc1	-13%	0%	-6%	-16%	1%	1%
Cc1c(C)n(CCc2ccccc2)c2ncnc(NCCCO)c12	11µM*	?	nt	?	1.8µM*	1.6µM*
c1ccc(OCCOc2ncnc3sccc23)cc1	?	16µM*	?	?	26%	2.8µM*
CCCSc1ncc(Cl)c(C(=O)Nc2ccc(S(=O)(=O)N3CCCCC3C)cc2)n1 (stereo not given)	-1%	nt	-30%	nt	nt	nt
CNc1ccc(/C=C(\C#N)c2ccccn2)cc1[N+](=O)[O-]	-19%	10µM*	10µM*	?	2.8µM*	1.3µM*
Cc1nn(C)c(C)c1NC(=O)CCSc1nc(-c2ccco2)cc(C(F)(F)F)n1	0%	-12%	-22%	-18%	-4%	-12%
COc1ccccc1N1CCN(C(=O)c2oc3c(c2C)C(=O)CC(C)(C)C3)CC1	4%	-16%	nt	21µM*	-6%	-10%
